Screens as filed in PubChem BioAssay.
In the library only some 4.4% were active in any assay of this set; here they are far more common.
tim23-1 inh = tim23-1 yeast growth inhibition; S. cerevisiae tim23-1 growth, BacTiter-Glo luminescence, 24 h; inhibition, % at 20 µM; actives 1.3% (n = 330,000); AID 463212;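 active means growth inhibition of the mutant yeast at or above 50%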;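 further: temperature-sensitive mutant grown at 25 °C; plate controls were DMSO-treated mutant yeast for no effect and medium wells lacking yeast for full effect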
TIM10 inh = growth inhibitors of TIM10 yeast strain | inhibition, % at 10 µM | S. cerevisiae TIM10 strain growth, BacTiter-Glo luminescence, 24 h | actives 1.4% (n = 330,000);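 active means inhibition of 40% or more at the single tested concentration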;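 further: wild-type TIM10 isogenic control strain grown at permissive 25 °C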
SUMO Mot1 rescue = SUMOylation pathway inhibition by Mot1-301 growth rescue; S. cerevisiae Mot1-301 growth rescue, ATP luminescence, 38.5C; percent above DMSO median, 100 means doubled; actives 1% (n = 320,000); growth rescue, % at 18.8 µM;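 active means every valid replicate shows activation above 250% relative to neutral control wells; inactive means the rest, any valid replicate at or below 250%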;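 further: OY570 slx delta 5 strain wells were the positive control but not used for scaling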
tim10-1 inh = inhibits growth of tim10-1 mutant yeast. S. cerevisiae tim10-1 ts strain growth, BacTiter-Glo, 24 h. actives 2.2% (n = 330,000). inhibition, % at 20 µM. AID 463190;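 active means inhibition of at least 40%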;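 further: mutant grown at 25 °C; 0% = DMSO wells with yeast and 100% = wells holding no yeast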
PfHsp90 set2 = inhibits growth of yeast expressing Plasmodium falciparum Hsp90; S. cerevisiae expressing PfHsp90, BacTiter-Glo ATP, 48 h; yeast lacking PDR1 and PDR3 efflux regulators; inhibition, % at 9.4 µM; actives 0.32% (n = 310,000);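 active means every replicate shows inhibition above about 80%, whatever the replicate mean, limit read from the data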;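 further: 0% = DMSO neutral controls and 100% = 20 µM radicicol positive controls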
tim10-1 conf = tim10-1 yeast growth inhibition, confirmed. actives 56% (n = 7,400). AID 463213. shares compounds with tim10-1 inh. S. cerevisiae tim10-1 ts strain growth, BacTiter-Glo, 24 h. inhibition, % at 20 µM;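 active means inhibition of yeast growth at or above a set limit in either of two repeat tests at 20 µM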;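 further: tim10-1 mutant grown at permissive 25 °C to find synthetic lethal compounds; 0% = DMSO yeast wells and 100% = medium wells without yeast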
Starred values were filed as active, the others as inactive.

What do the screens show for `CC(C)CC(COCc1cccc(Cl)c1)N1CCN(C(=O)c2ccc(C(F)(F)F)cc2)CCC1=O` (centres undefined)?
tim23-1 inh: 28; TIM10 inh: 23; SUMO Mot1 rescue: 4; tim10-1 inh: 49*; PfHsp90 set2: -43; tim10-1 conf: 25

What do the screens show for `C[C@H](CO)N1C[C@H](C)[C@@H](CN(C)C)Oc2c(NC(=O)CCC(F)(F)F)cccc2C1=O`?
tim23-1 inh: 2; TIM10 inh: -6; SUMO Mot1 rescue: 7; tim10-1 inh: -10; PfHsp90 set2: -36

Results for CN(CCO)c1ccc(-c2n[nH]c(=O)c3ccccc23)cc1[N+](=O)[O-] ?
tim23-1 inh: 7; TIM10 inh: -2; SUMO Mot1 rescue: -28; tim10-1 inh: 4; PfHsp90 set2: 7

What do the screens show for `CSc1ccc(S(=O)(=O)NCc2ccccc2C)cc1`?
tim23-1 inh: 41; TIM10 inh: 17; SUMO Mot1 rescue: 18; tim10-1 inh: 47*; PfHsp90 set2: -3; tim10-1 conf: 25

Results for CCN(CC)CCN(C(=O)c1ccc2c(c1)OCCO2)c1nc2ccc(C)cc2s1 ?
tim23-1 inh: 15; TIM10 inh: 20; SUMO Mot1 rescue: 31; tim10-1 inh: 44*; PfHsp90 set2: 8; tim10-1 conf: 27

What do the screens show for `Cc1noc(C)c1NC(=O)Nc1cccc2c1O[C@@H](CN(C)Cc1ccc3c(c1)OCO3)[C@@H](C)CN([C@H](C)CO)C2=O`?
tim23-1 inh: 1; TIM10 inh: -5; SUMO Mot1 rescue: -5; tim10-1 inh: -9; PfHsp90 set2: -14

Results for Cn1nnnc1SCC(=O)Nc1ncc(Cl)cc1Cl ?
tim23-1 inh: 3; TIM10 inh: 8; SUMO Mot1 rescue: -12; tim10-1 inh: -1

Results for COCCCNC(=O)c1cc(C)nn1-c1ccccc1 ?
tim23-1 inh: 14; TIM10 inh: -22; SUMO Mot1 rescue: 5; tim10-1 inh: -1; PfHsp90 set2: -5

How did O=S(=O)(c1cc(O)ccc1O)c1cccc2c(S(=O)(=O)c3cc(O)ccc3O)cccc12 do in these assays?
tim23-1 inh: -11; TIM10 inh: -19; SUMO Mot1 rescue: 27; tim10-1 inh: -21; PfHsp90 set2: -5

How did Cc1nn2c(N3CCOCC3)cc(C(C)C)nc2c1-c1ccccc1 do in these assays?
tim23-1 inh: 3; TIM10 inh: -1; SUMO Mot1 rescue: 10; tim10-1 inh: -29; PfHsp90 set2: -7

Results for CCn1c(=O)n(CC)c2cc(N3CCCC3)c(NC(=O)c3cccc(OC)c3)cc21 ?
tim23-1 inh: 35; TIM10 inh: 6; SUMO Mot1 rescue: -8; tim10-1 inh: 47*; PfHsp90 set2: 13; tim10-1 conf: -7

What do the screens show for `COc1ccc(C2=NNC(c3ccco3)=Nc3ccc(F)cc32)cc1`?
tim23-1 inh: 37; TIM10 inh: 10; SUMO Mot1 rescue: 5; tim10-1 inh: 16; PfHsp90 set2: -10

What do the screens show for `COc1ccc(Cl)cc1NC(=O)C1CCCN(c2ncnc3c2nc2n3CCCCC2)C1` (centres undefined)?
tim23-1 inh: 36; TIM10 inh: 24; SUMO Mot1 rescue: 15; tim10-1 inh: 56*; PfHsp90 set2: 30; tim10-1 conf: 23

What do the screens show for `CCCCc1ccc(NS(=O)(=O)c2cccs2)cc1`?
tim23-1 inh: 41; TIM10 inh: 33; SUMO Mot1 rescue: 40; tim10-1 inh: 41*; tim10-1 conf: 17

What do the screens show for `O=C(c1cnn2c1NC(c1ccc(Br)cc1)CC2C(F)(F)F)N1CCN2CCCC2C1` (centres undefined)?
tim23-1 inh: 5; TIM10 inh: -4; SUMO Mot1 rescue: 2; tim10-1 inh: 7; PfHsp90 set2: 0

How did Oc1c(Cl)cc(Cl)cc1CNc1ccc(Br)cn1 do in these assays?
tim23-1 inh: 34; TIM10 inh: 17; SUMO Mot1 rescue: 282; tim10-1 inh: 55*; PfHsp90 set2: -17; tim10-1 conf: 63*

How did Cc1cc(CNC(=O)Cn2nc(C)c([N+](=O)[O-])c2C)c2ccccc2n1 do in these assays?
tim23-1 inh: 25; TIM10 inh: 18; SUMO Mot1 rescue: -4; tim10-1 inh: 11

Results for CC1CCc2c(sc(N)c2C(N)=O)C1 (centres undefined) ?
tim23-1 inh: 17; TIM10 inh: 1; SUMO Mot1 rescue: -8; tim10-1 inh: 41*; tim10-1 conf: 25

What do the screens show for `Oc1ccccc1-c1nc(NCc2cccnc2)c2ccccc2n1`?
tim23-1 inh: 46; TIM10 inh: 27; SUMO Mot1 rescue: -8; tim10-1 inh: 49*; PfHsp90 set2: -10; tim10-1 conf: 57*

How did CCOCCOC(=O)c1ccc(NC(=O)C2COc3ccccc3O2)cc1 (centres undefined) do in these assays?
tim23-1 inh: 41; TIM10 inh: 14; SUMO Mot1 rescue: 6; tim10-1 inh: 42*; PfHsp90 set2: -15; tim10-1 conf: 26

How did CCOC(=O)c1sc(-c2ccc(Br)cc2)cc1N do in these assays?
tim23-1 inh: 30; TIM10 inh: 38; SUMO Mot1 rescue: -1; tim10-1 inh: 67*; PfHsp90 set2: -4; tim10-1 conf: 58*

Results for COc1cccc(-c2cc(=O)c3cc(NC(=O)c4ccccc4)ccc3[nH]2)c1 ?
tim23-1 inh: 9; TIM10 inh: 4; SUMO Mot1 rescue: -8; tim10-1 inh: -1; PfHsp90 set2: 13

Results for CC(=O)N(\C=C/C=C/C=C1\Sc2ccccc2C1=O)c1ccccc1 ?
tim23-1 inh: 29; TIM10 inh: 33; SUMO Mot1 rescue: -9; tim10-1 inh: 41*; PfHsp90 set2: -3; tim10-1 conf: 46*

Results for O=C(NCCN1CCCOC1=O)C(=O)NCCN1CCCOC1=O ?
tim23-1 inh: 8; TIM10 inh: 6; SUMO Mot1 rescue: 19; tim10-1 inh: 12; PfHsp90 set2: -8

Results for COc1cc(C(=O)Nc2scc(-c3ccc(C)cc3)c2C(=O)O)cc(OC)c1OC ?
tim23-1 inh: 6; TIM10 inh: 9; SUMO Mot1 rescue: 371; tim10-1 inh: 4; PfHsp90 set2: -16

How did Cc1c(Cl)cccc1NC(=S)/C(=C(\[O-])c1ccc(Cl)s1)[n+]1ccccc1 do in these assays?
tim23-1 inh: 42; TIM10 inh: 19; SUMO Mot1 rescue: 3; tim10-1 inh: 47*; PfHsp90 set2: -6; tim10-1 conf: 36*

Results for COc1ccc(NC(=O)CN(C)C(=O)c2cn(-c3ccccc3)nc2-c2ccc(Cl)cc2)cc1 ?
tim23-1 inh: 36; TIM10 inh: 14; SUMO Mot1 rescue: 74; tim10-1 inh: 41*; tim10-1 conf: 20

Results for O=C(CN1CCC(C(=O)c2ccc(Cl)cc2)CC1)Nc1ccc2c(c1)OCCO2 ?
tim23-1 inh: 35; TIM10 inh: 15; SUMO Mot1 rescue: 38; tim10-1 inh: 44*; PfHsp90 set2: 10; tim10-1 conf: 25

How did Cc1ccc(C(=O)N2CCN(c3ccccc3)CC2)cc1C do in these assays?
tim23-1 inh: 30; TIM10 inh: 19; SUMO Mot1 rescue: 4; tim10-1 inh: 26; PfHsp90 set2: 9
